Source: PubChem BioAssay AID2242 (National Center for Advancing Translational Sciences (NCATS), 2010)
Screen size: about 200,000 compounds; about 720 (0.36%) were called active. Inconclusive results (about 8%) are left out. Calls follow the shape of the dose curve; as a rule, active = well fitted activation curve with a large enough effect; inconclusive = small, poorly fitted or top-dose-only effect, or effect the other way, or another doubt; inactive = flat fitted curve, though single readings scatter. This is one part of the list.

biological target: Lysosomal alpha-glucosidase (Homo sapiens) (UniProt P10253); experiment: qHTS Assay for Activators of Human alpha-Glucosidase as a Potential Chaperone Treatment of Pompe Disease; details: purified enzyme, 4-MU-alpha-glucoside fluorescence, 20 min; series mostly up to 76.9 µM; also: nearly all actives have a fitted effect of over 80% in size
Source text: NIH Chemical Genomics Center [NCGC] NIH Molecular Libraries Probe Production centers Network [MLPCN] MLPCN Grant: 1R03MH084841-01 Assay Submitter (PI): Wei Zheng NCGC Assay Overview: Alpha-glucosidase is responsible for hydrolysis of terminal, non-reducing 1,4-linked alpha-D-glucose residues with release of alpha-D-glucose. It is a lysosomal hydrolase that is required for the degradation of a small percentage (1-3%) of cellular glycogen in human. Deficiency of this enzyme results in glycogen-storage disease type II (GSDII), also referred to as Pompe disease, an autosomal recessive disorder. Structurally normal glycogen is accumulated in lysosomes and cytoplasm in affected patients, primarily in muscle tissues. Excessive glycogen storage within lysosomes may interrupt normal functioning of other organelles and leads to cellular injury. In turn, this leads to enlargement and dysfunction of the entire organ involved (eg, cardiomyopathy and muscle weakness). It has reported that the improper folding and trafficking of alpha-glucosidase resulting from the genetic mutations may account for a significant number of Pompe patients. […] We optimized this alpha-glucosidase assay in 1536-well plate format for identifying the novel small molecule inhibitors with the structures other than the sugar analogs in order to develop the new pharmacological chaperones, but are also able to detect potential activators. In conjunction with assays against alpha-galactosidase (AID 1467), fluorogenic false positive compounds can be identified.
NCGC Assay Protocol Summary: This is a fluorogenic enzyme assay with 4-methylumbelliferyl-alpha-D-[…] as the substrate and human alpha-glucosidase as the enzyme preparation. Upon the hydrolysis of this fluorogenic substrate, the resulting product, 1. 4-methyllumbelliferone, can be excited at 365 nm and emits at 440 nm which can be detected by a standard fluorescence plate reader. Data were normalized to the controls for basal activity (without enzyme) and 100% activity (with enzyme). In the AC50 values were determined from concentration-response data modeled with the standard Hill equation. Assay buffer: 50 mM citric acid (titrated with potassium phosphate to pH 5.0), 0.005% Tween-20, pH 5.0. (pH 5.0 is an optimal condition for this enzyme assay) 1536-well assay protocol for the human alpha-glucosidase: (1) Add 2 ul/well of enzyme (4 nM final) (2) Add 23 nL compounds in DMSO solution. The final titration was 0.7 nM to 77 uM. (3) Add 1 ul of substrate (400 uM final) (4) Incubate at room temperature for 20 min. (5) Add 2 ul stop solution (1M NaOH and 1M Glycine mixture, pH 10) (6) Detect the assay plate in a ViewLux plate reader (PerkinElmer) with Ex=365 nm and Em=440nm. Keywords: Alpha-glucosidase, Pompe Disease, pharmacological chaperone, chaperone therapy, high throughput screening, alpha-glucosidase inhibitor, MLSMR, MLSCN, NIH Roadmap, qHTS and NCGC
Potency is read from the fitted curve at half-maximal effect.

Potency, active:
CCCn1nc(C(=O)Oc2ccc3c(C)cc(=O)oc3c2)c2ccccc2c1=O 35.5 µM
CCC(=O)Nc1c(S(=O)(=O)c2ccccc2)c2nc3ccccc3nc2n1Cc1ccccc1 39.8 µM
Fc1ccc(CSc2nnc(-c3cc4c(s3)-c3ccccc3CC4)o2)cc1 28.2 µM
Nc1c(C(=O)OCC2CCCO2)c2nc3ccccc3nc2n1C1CCCC1 (stereo not drawn) 39.8 µM
O=C(NCCN1CCOCC1)c1cc2c(=O)n3ccccc3nc2n1Cc1ccccc1 35.5 µM
COP(=O)(OC)c1nc(-c2cccc3ccccc23)oc1NCc1ccccc1 35.5 µM
CCSc1ccc(-c2nn(-c3ccccc3)cc2/C=C(/C#N)C(=O)NC)cc1 25.1 µM
CCC(C)n1c(-c2ccco2)nc2nc3ccccc3nc21 (stereo not drawn) 39.8 µM
COC(=O)C1=CN(C)C=C(C(=O)OC)C1c1ccc(Cl)cc1Cl 25.1 µM
CCc1nnc(NC(=O)CSc2nc(C)c3c(c2C#N)CCCC3)s1 35.5 µM
CC1=CN2C(=NC(=O)CC2(C)C(=O)N(CC(=O)NC2CCCC2)c2cc(C)cc(C)c2)C=C1 (stereo not drawn) 39.8 µM
N#Cc1c(C(F)(F)F)cc(-c2ccc(Cl)cc2)[nH]c1=O 39.8 µM
Nc1c(Cl)cc(Cl)cc1C(=O)OCC(=O)NC1CC1 35.5 µM
CCc1ccc(S(=O)(=O)c2nnn3c2nc(NCCNC(C)=O)c2ccccc23)cc1 31.6 µM
CC(C)CCn1c(N)c(S(=O)(=O)c2cccs2)c2nc3ccccc3nc21 35.5 µM
Fc1ccc(-n2c(-c3cccs3)nc3nc4ccccc4nc32)cc1 3.55 µM
Cc1cc(=O)oc2cc(OC(=O)CCN3C(=O)c4ccccc4C3=O)ccc12 25.1 µM
CC(C)Cn1c(N)c(S(=O)(=O)c2cccs2)c2nc3ccccc3nc21 25.1 µM
Fc1ccc(-n2c(-c3ccco3)nc3nc4ccccc4nc32)cc1 7.94 µM
COCCCn1c(=N)c(C(=O)NCC2CCCO2)cc2c(=O)n3cccc(C)c3nc21 (stereo not drawn) 35.5 µM
Cc1c(C)c2cc(Cl)c(O)c(CN3CCCCC3)c2oc1=O 14.1 µM
CCCc1cc(NCc2ccccn2)n2c(nc3ccccc32)c1C#N 35.5 µM
CCc1cc(=O)oc2c(CN3CCCC3)c(O)c(Cl)cc12 39.8 µM
Cc1oc2cc(O)ccc2c(=O)c1Oc1ccc2ccccc2c1 39.8 µM
Cc1ccc(-c2cn3cccnc3n2)cc1NC(=O)c1ccc(Br)o1 35.5 µM
CCc1cc2c(C)cc(=O)oc2cc1OC(=O)C1CCCN1C(=O)OC(C)(C)C (stereo not drawn) 31.6 µM
Nc1cccc2nc3ccccc3cc12 28.2 µM
Cc1c(O)c(CN2CCCCC2)cc2c3c(c(=O)oc12)CCC3 35.5 µM
CC(=O)Nc1c(OC(C)=O)ccc2c(C)cc(=O)oc12 35.5 µM
CCCc1cc(=O)n2c([nH]c3ccccc32)c1C#N 39.8 µM
CCCCNC(=O)CCC(=O)Nc1ccc2nc(N3CCC(C)CC3)cc(C)c2c1 39.8 µM
COc1cc2c(cc1/C=C/C(=O)O)OC(C)C2 (stereo not drawn) 39.8 µM
Cc1cc(=O)n2ccccc2c1C#N 35.5 µM
CC(=O)Nc1nc2ccc(-c3nc4ccccc4o3)cc2s1 25.1 µM
CSCCC(NC(C)=O)C(=O)Oc1ccc2c3c(c(=O)oc2c1)CCCC3 (stereo not drawn) 35.5 µM
CCCc1cc(=O)oc2c(CN3CCN(C)CC3)c(O)c(Cl)cc12 35.5 µM
CCN1CCN(C(=O)c2cc3c(=O)n4ccccc4nc3n2Cc2ccccc2)CC1 31.6 µM
N#Cc1c(NC2CCCCC2)nc(-c2ccco2)c2c1CCCC2 35.5 µM
c1coc(CNc2nc(N3CCCCC3)nc3ccccc23)c1 39.8 µM
CC1CCCN(CCCNC(=O)c2coc3nc4ccccc4nc23)C1 (stereo not drawn) 22.4 µM
C=CCN(c1ccccc1)S(=O)(=O)c1cccc(C(=O)Oc2ccc3c(C)cc(=O)oc3c2)c1 35.5 µM
Cc1c(C#N)c(N)nc2c3c(sc12)NC(=O)CC3c1ccccc1 (stereo not drawn) 5.01 µM
CCCCN(CC)CCNC(=O)CCC(=O)Nc1ccc2nc(N3CCN(C)CC3)cc(C)c2c1 28.2 µM
CN(C(=O)NC(=O)C1=C(N2CCOCC2)/C(=C/c2ccccc2)CC1)S(C)(=O)=O 39.8 µM
CCNc1nc(N)c(C(=C(C#N)C#N)c2ccccc2)s1 35.5 µM
Cc1cc(=O)oc2cc(OC(=O)c3cncc(Br)c3)ccc12 17.8 µM
CCc1c(C)c2cc(Cl)c(O)c(CN3CCCCC3)c2oc1=O 31.6 µM
CC12CCC(=O)N1c1c(sc3nc(N4CCOCC4)c4c(c13)CCCC4)C(=O)N2 (stereo not drawn) 35.5 µM
CCOC(=O)CC1C(=O)NCCN1C(=O)c1cc2c(=O)n3cccc(C)c3nc2s1 (stereo not drawn) 31.6 µM
Cc1cccn2c(=O)c3cc(C#N)c(=O)n(Cc4cccnc4)c3nc12 3.98 µM
CC(C)c1cc(=O)oc2c3c4c(cc12)CCCN4CCC3 35.5 µM
Cc1c2c(n3c(nc4ccccc43)c1C#N)N(CCN1CCOCC1)CC2 5.62 µM
Cc1nc2ccc(S(=O)(=O)Nc3ccc(-c4nc5cccnc5s4)cc3)cc2s1 35.5 µM
Cc1cc(=O)[nH]c2cc(O)ccc12 35.5 µM
Cc1ccc2nc3c(cc(C#N)c(=O)n3CCN3CCOCC3)c(=O)n2c1 28.2 µM
CCc1cc(=O)oc2c(C)c(O)c(CN(C)C)cc12 35.5 µM
COCCOC(=O)C1=C(C)NC2=C(C(=O)CC(C)(C)C2)C1c1cccnc1 (stereo not drawn) 35.5 µM
C=CCn1c(N)c(C(=O)OC(C)CC)c2nc3ccccc3nc21 (stereo not drawn) 31.6 µM
COc1cccc(-c2ccc(C#N)c(OC(=O)c3ccc(Cl)cc3)n2)c1 35.5 µM
CCCCn1c2nc3ccccc3nc2c2c(=O)n(-c3ccccc3)cnc21 35.5 µM
CC(=O)c1ccc(-c2nc3ccccc3n2C)o1 31.6 µM
CC(NC(=O)CCSc1nc(-c2ccc3c(c2)OCO3)cc(C(F)(F)F)n1)c1ccccc1 (stereo not drawn) 35.5 µM
COC(=O)Cc1cc(=O)oc2cc(O)ccc12 35.5 µM
Cc1cc(=O)oc2cc(OC(=O)c3ccccc3)ccc12 25.1 µM
CCCCN(C)C(=O)CCC(=O)Nc1ccc2nc(N3CCOCC3)cc(C)c2c1 39.8 µM
Nc1c(C(=O)NCC2CCCO2)c2nc3ccccc3nc2n1-c1ccccc1 (stereo not drawn) 35.5 µM
Nc1c(S(=O)(=O)c2cccs2)c2nc3ccccc3nc2n1CCc1ccccc1 31.6 µM
Nc1c(C(O)(C(F)(F)F)C(F)(F)F)ccc2ccccc12 35.5 µM
COCc1cc(=O)n2c([nH]c3ccccc32)c1C#N 35.5 µM
Nc1c(Cl)cc(Cl)cc1C(=O)OCC(=O)N1CCOCC1 31.6 µM
Nc1c(S(=O)(=O)c2cccs2)c2nc3ccccc3nc2n1CC1CCCO1 (stereo not drawn) 31.6 µM
CCCCc1cc(=O)oc2c(CN3CCCC3)c(O)ccc12 31.6 µM
COCCn1c(-c2ccco2)nc2nc3ccccc3nc21 35.5 µM
CC(=O)/C=C(\C)Nc1ccc(-c2cnc(-c3ccccc3)o2)cc1 39.8 µM
O=S1(=O)CCN2C=C(Cl)C=C(Cl)C2=N1 35.5 µM
CCCCc1cc(=O)oc2cc(O)ccc12 35.5 µM
Clc1ccc(/C=C/c2nc3ccccc3[nH]2)c(Cl)c1 35.5 µM
Cc1c(OC(=O)CNC(=O)OC(C)(C)C)ccc2c3c(c(=O)oc12)CCC3 11.2 µM
COC(=O)Cc1c(C)c2ccc(O)c(CN3CCCC(C)C3)c2oc1=O (stereo not drawn) 35.5 µM
CCOC(=O)c1cnc2cc3c(cn2c1=O)CCCC3 28.2 µM
N#Cc1cc2c(=O)n3ccccc3nc2n(-c2ccccc2Cl)c1=O 35.5 µM
COc1ccc(F)cc1CN1CCN(c2cc(C)nc3c4c(C)cc(C)nc4nn23)CC1 35.5 µM
CCC(C)NC(=O)c1cc2cc3ccc(OC)cc3nc2s1 (stereo not drawn) 35.5 µM
Cc1ccc(C)c(-n2c(=O)c(C#N)cc3c(=O)n4ccccc4nc32)c1 35.5 µM
CC1CN(S(=O)(=O)c2cccc(-c3cn4cccnc4n3)c2)CC(C)O1 (stereo not drawn) 35.5 µM
O=c1oc2c(CN3CCCCC3)c(O)ccc2c2c1CCCCC2 35.5 µM
COc1cccc(-c2nc(N3CCN(Cc4ccccc4)CC3)c3ccccc3n2)c1O 39.8 µM
CCC(=O)Nc1c(OC(=O)CC)ccc2c(C)cc(=O)oc12 35.5 µM
Cc1ccc(S(=O)(=O)Nc2ccc(-c3nc4ccc(C)cc4s3)cc2)cc1 35.5 µM
Cc1csc(NC(=O)c2ccccc2O)n1 39.8 µM
CCOP(=O)(OCC)C(NC(=O)c1cccs1)C(F)(F)F (stereo not drawn) 31.6 µM
O=c1c2ccccc2[nH]c2ccc(F)cc12 31.6 µM
CCCCC[n+]1cccc2c3ccccc3ccc21 35.5 µM
COCC(C)OC(=O)c1c(N)n(CC(C)C)c2nc3ccccc3nc12 (stereo not drawn) 35.5 µM
CC(C)Nc1oc(-c2cccc3ccccc23)nc1C#N 35.5 µM
Cc1cc(=O)oc2cc3c(cc12)OCCN3 35.5 µM
COC(=O)c1ccc2nc(Nc3nc4c(F)cc(F)cc4s3)sc2c1 6.31 µM
C=CCn1c(N)c(C(=O)OCCC)c2nc3ccccc3nc21 35.5 µM
